Rango-impB inh – qHTS Assay for Inhibitors of Rango (Ran-regulated importin-beta cargo) - Importin beta complex formation; Importin subunit beta-1 (Homo sapiens), Q14974; Rango CFP/YFP FRET sensor + importin beta, 45 min; Potency, µM (top dose mostly 92.2 µM), inactives show at the highest dose inhibition of complex formation; 0.031% of 340,000 active; AID 540263, 2011; calls by dose curve;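 also: 0% = DMSO wells and 100% = buffer wells lacking importin beta; nearly all actives have a fitted effect of over 15% in size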
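Inhibition scored from the CFP 486 nm/YFP 530 nm FRET ratio 45 min after adding 0.125 microM importin beta to 50 nM Rango biosensor preincubated 5 min with compound (room temperature, PBS with DTT, Tween-20, BSA). No-importin wells as positive control.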
Rango dissoc inh – qHTS Assay for Inhibitors of RanGTP induced Rango (Ran-regulated importin-beta cargo) - Importin beta complex dissociation; Biochemical FRET Rango-importin beta, RanGTP-induced dissociation; 0.071% of 340,000 active; Potency, µM (doses to about 46.1 µM), for the others: top-dose activity change, negative = inhibition; Snurportin-1 (Homo sapiens) + GTP-binding nuclear protein Ran (Homo sapiens) + Importin …; calls by dose curve; also: % of control where 0% means no effect; nearly all actives have a fitted effect of over 45% in size
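Compounds preincubate 5 min with complex of recombinant Rango and importin beta in PBS with 1 mM DTT. Ran (0.6 uM) loaded with 2 mM GTP plus 0.2 uM RCC1 starts dissociation; FRET is recorded 45 min later.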
EPAC2 antag – qHTS for Antagonist of cAMP-regulated guanine nucleotide exchange factor 2 (EPAC2): primary screen | EPAC2 GEF exchange of Rap1B-BODIPY-GDP, fluorescence | Potency, µM (doses to about 114 µM), inactives show top-dose activity, negative = inhibition, usual class: inhibitors | 0.18% of 360,000 active | AID 720708, 2013; also: % is scaled to controls: 0 for no effect and ±100 for the full control effect; nearly all actives have a fitted effect of over 45% in size
EPAC1 ag – qHTS for Agonist of cAMP-regulated guanine nucleotide exchange factor 3 (EPAC1): primary screen | Rap guanine nucleotide exchange factor 3 (Homo sapiens), O95398 | EPAC1 agonist qHTS, biochemical assay; response scale: 100% = response to 6.5 mM cAMP | Potency, µM (highest dose often 154 µM), for inactives: top-dose activation, actives largely listed as activators | 0.073% of 360,000 active | AID 720707, 2013; also: nearly all actives have a fitted effect of over 60% in size
Target sequence (O95398 whole entry, looked up): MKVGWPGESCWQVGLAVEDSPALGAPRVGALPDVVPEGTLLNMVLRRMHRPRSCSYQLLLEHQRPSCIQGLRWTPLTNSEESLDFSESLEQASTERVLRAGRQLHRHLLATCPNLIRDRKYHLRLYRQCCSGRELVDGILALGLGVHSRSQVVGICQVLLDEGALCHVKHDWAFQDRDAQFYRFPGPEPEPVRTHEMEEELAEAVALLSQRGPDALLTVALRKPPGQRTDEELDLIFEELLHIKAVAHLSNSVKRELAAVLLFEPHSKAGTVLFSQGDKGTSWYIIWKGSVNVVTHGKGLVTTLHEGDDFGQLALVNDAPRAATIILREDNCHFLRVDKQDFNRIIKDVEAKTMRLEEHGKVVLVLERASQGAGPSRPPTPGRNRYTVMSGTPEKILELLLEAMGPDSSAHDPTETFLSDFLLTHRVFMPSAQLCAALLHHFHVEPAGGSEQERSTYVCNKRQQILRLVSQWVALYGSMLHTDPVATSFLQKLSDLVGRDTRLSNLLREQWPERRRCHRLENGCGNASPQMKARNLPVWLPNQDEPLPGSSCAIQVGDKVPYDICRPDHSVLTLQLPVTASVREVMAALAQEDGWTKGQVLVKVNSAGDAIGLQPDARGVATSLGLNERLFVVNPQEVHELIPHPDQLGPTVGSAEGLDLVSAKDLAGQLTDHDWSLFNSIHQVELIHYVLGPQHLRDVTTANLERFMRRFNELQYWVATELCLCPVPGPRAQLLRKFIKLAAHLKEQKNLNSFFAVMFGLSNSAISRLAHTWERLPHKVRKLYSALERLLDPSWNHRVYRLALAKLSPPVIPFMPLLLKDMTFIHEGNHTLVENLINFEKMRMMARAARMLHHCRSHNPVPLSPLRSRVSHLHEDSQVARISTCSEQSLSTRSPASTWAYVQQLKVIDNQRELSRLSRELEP
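Read-out is the fluorescence drop as BODIPY-GDP leaves Rap1B (480 nm excitation, 540 nm emission), recorded every 5 minutes over 30 minutes. Reactions held 100 nM EPAC1, 250 nM Rap1B–BODIPY-GDP and 50 uM GDP, with 6.5 mM cAMP setting full activation.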
EPAC1 antagonist – qHTS for Antagonist of cAMP-regulated guanine nucleotide exchange factor 3 (EPAC1): primary screen. 0.14% of 360,000 active. Rap guanine nucleotide exchange factor 3 (Homo sapiens), O95398. EPAC1 GEF assay, Rap1b-BODIPY-GDP exchange fluorescence. Potency, µM (doses to about 115 µM), inactives show top-dose activity change, negative = inhibition, most hits filed as inhibitors;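 also: plate controls were vehicle for no effect and positive control for full effect; nearly all actives have a fitted effect of over 50% in size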
EPAC2 agonist – qHTS for Agonist of cAMP-regulated guanine nucleotide exchange factor 4 (EPAC2): primary screen; Potency, µM (doses to about 154 µM), for the others: top-dose activation, usual class: activators; AID 720711, 2013; 0.079% of 360,000 active; Rap guanine nucleotide exchange factor 4 (Homo sapiens), Q8WZA2; EPAC2 activation, biochemical qHTS; response scale: 100% = 6.5 mM cAMP response; also: nearly all actives have a fitted effect of over 50% in size
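Nucleotide exchange monitored as fluorescence drop when BODIPY-GDP leaves Rap1B. Reaction: 100 nM EPAC2, 250 nM RAP1B-BODIPY-GDP, 50 uM GDP, room temperature, kinetic read over 30 min. Activity expressed relative to 6.5 mM cAMP.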
Numbers without * were called inactive; [ ] = remark or other dose. Compounds with a hit are over-represented: about 0.48% of the library has one in this group of screens. Unless noted, calls follow the shape of the dose curve; as a rule, active = well fitted curve in the direction sought with a large enough effect; inconclusive = small, poorly fitted or top-dose-only effect, or another doubt; inactive = no such curve, though single readings can be large; an effect the other way counts as inactive or inconclusive. Potency is read from the fitted curve at half-maximal effect.

How did COc1ccc(NC(=O)CC2Nc3ccccc3NC2=O)c([N+](=O)[O-])c1 (stereo unspecified) do in these assays?
Rango-impB inh: -0.7%; Rango dissoc inh: -9.2%; EPAC2 antag: 4.8%; EPAC1 ag: 5.2%; EPAC1 antagonist: 5.8%; EPAC2 agonist: 9.0%

Results for N#C/C(=C\c1ccc(OCc2ccccc2)cc1)C(=O)Nc1nc2c(s1)CCN(Cc1ccccc1)C2 ?
Rango-impB inh: inconclusive; Rango dissoc inh: inconclusive; EPAC2 antag: 36.9%; EPAC1 ag: -4.5%; EPAC1 antagonist: 4.8%; EPAC2 agonist: -7.9%

Results for COc1ccc(CN2C(=O)CCC2(C)c2nnnn2-c2ccc3c(c2)OCCO3)cc1OC (stereo unspecified) ?
EPAC2 antag: 1.0%; EPAC1 ag: -1.8%; EPAC1 antagonist: -1.6%; EPAC2 agonist: 5.7%

Results for Cc1ccc(S(=O)(=O)NC(=O)C2(C)CCN2C(=O)c2ccccc2)cc1 (stereo unspecified) ?
EPAC2 antag: 0.7%; EPAC1 ag: 1.2%; EPAC1 antagonist: 4.2%; EPAC2 agonist: 6.6%

Results for CCCCCCc1cc2cc(C(=O)NC)c(=N)oc2cc1O ?
Rango-impB inh: inconclusive; Rango dissoc inh: inconclusive; EPAC2 antag: 15.7%; EPAC1 ag: 9.6%; EPAC1 antagonist: 3.6%; EPAC2 agonist: 100µM*

What do the screens show for `Cc1nn(CCc2nn[nH]n2)c2nc(C(F)(F)F)cc(C(F)(F)F)c12`?
Rango-impB inh: 4.6%; Rango dissoc inh: -1.9%; EPAC2 antag: -3.2%; EPAC1 ag: 18.1%; EPAC1 antagonist: -11.6%; EPAC2 agonist: -22.3%

How did CC1=NCCN1S(=O)(=O)c1c(C(C)C)cc(C(C)C)cc1C(C)C do in these assays?
Rango-impB inh: 0.2%; Rango dissoc inh: -0.4%; EPAC2 antag: 79.4µM*; EPAC1 ag: -4.1%; EPAC1 antagonist: -17.9%; EPAC2 agonist: -3.7%

What do the screens show for `Cc1sc(N)c(C(=O)c2ccccc2Cl)c1C`?
Rango-impB inh: -0.3%; Rango dissoc inh: -0.2%; EPAC2 antag: 31.6µM*; EPAC1 ag: 8.7%; EPAC1 antagonist: 19.0%; EPAC2 agonist: 6.8%

How did Cc1ccc(NC(=O)c2cccc(NC(=O)/C=C/c3ccco3)c2)cc1C do in these assays?
Rango-impB inh: -2.4%; Rango dissoc inh: 4.6%; EPAC2 antag: -2.3%; EPAC1 ag: 0.6%; EPAC1 antagonist: inconclusive; EPAC2 agonist: -3.1%

What do the screens show for `CC(C)C(C(=O)O)N1C(=O)/C(=C/C=C/c2ccco2)SC1=S` (stereo unspecified)?
Rango-impB inh: inconclusive; Rango dissoc inh: 0.0052µM*; EPAC2 antag: -17.6%; EPAC1 ag: 9.0%; EPAC1 antagonist: 56.2µM*; EPAC2 agonist: 1.1%

What do the screens show for `CCc1ccc(-c2cc(C)no2)cc1S(=O)(=O)N1CCN(c2ccccc2OC)CC1`?
Rango-impB inh: 0.4%; Rango dissoc inh: 12.9%; EPAC2 antag: -16.0%; EPAC1 ag: -7.0%; EPAC1 antagonist: -5.9%; EPAC2 agonist: 4.1%

Results for O=C(Nc1ccc(S(=O)(=O)Nc2nccs2)cc1)c1cc(-c2ccccc2Cl)nc2ccccc12 ?
Rango-impB inh: 0.7%; Rango dissoc inh: -10.8%; EPAC2 antag: -9.9%; EPAC1 ag: 9.9%; EPAC1 antagonist: -18.7%; EPAC2 agonist: 8.4%

What do the screens show for `Cn1cc(/C=C/C(=O)c2ccccc2)c2ccccc21`?
Rango-impB inh: inconclusive; Rango dissoc inh: inconclusive; EPAC2 antag: -1.7%; EPAC1 ag: 12.7%; EPAC1 antagonist: -10.5%; EPAC2 agonist: 13.4%

What do the screens show for `CCOc1ccc2c(c1)C(C)=CC(C)(C)N2C(=O)Nc1ccccc1F`?
Rango-impB inh: -6.1%; Rango dissoc inh: -25.1%; EPAC2 antag: 2.9%; EPAC1 ag: 1.1%; EPAC1 antagonist: -14.0%; EPAC2 agonist: 0.6%

What do the screens show for `O=C(CSc1nc2ccsc2c(=O)n1CC1CCC(C(=O)O)CC1)c1ccc(F)cc1` (stereo unspecified)?
Rango-impB inh: 0.4%; Rango dissoc inh: -2.6%; EPAC2 antag: 11.7%; EPAC1 ag: -6.1%; EPAC1 antagonist: 5.7%; EPAC2 agonist: -2.5%

Results for Cn1nc(C(C)(C)C)cc1C(=O)N1CCCCC1c1cc(C(=O)N2CCOCC2)no1 (stereo unspecified) ?
EPAC2 antag: 4.4%; EPAC1 ag: -20.3%; EPAC1 antagonist: -0.7%; EPAC2 agonist: 0.4%

Results for O=C(CCN1C(=O)/C(=C/c2ccccc2)SC1=S)Nc1ccccn1 ?
Rango-impB inh: -1.0%; Rango dissoc inh: 14.6µM*; EPAC2 antag: 5.0%; EPAC1 ag: -6.5%; EPAC1 antagonist: 3.2%; EPAC2 agonist: 11.3%

Results for N#C/C(=C/c1ccc(N2CCOCC2)o1)c1nc2ccccc2[nH]1 ?
Rango-impB inh: inconclusive; Rango dissoc inh: inconclusive; EPAC2 antag: 46.4%; EPAC1 ag: 89.1µM*; EPAC1 antagonist: -7.4%; EPAC2 agonist: 100µM*

What do the screens show for `CC(C)c1ccc(NC(=O)c2ccc(NS(C)(=O)=O)cc2)cc1`?
Rango-impB inh: -1.2%; Rango dissoc inh: 17.5%; EPAC2 antag: 1.7%; EPAC1 ag: -8.9%; EPAC1 antagonist: -20.4%; EPAC2 agonist: -6.2%

What do the screens show for `COc1cc(NS(=O)(=O)c2ccc(NC(=S)NC(=O)c3sc4ccccc4c3Cl)cc2)nc(OC)n1`?
Rango-impB inh: -5.9%; Rango dissoc inh: -25.7%; EPAC2 antag: -1.2%; EPAC1 ag: 5.7%; EPAC1 antagonist: 2.4%; EPAC2 agonist: 6.5%

Results for CCSc1nnc(-c2sc3nnc(-c4ccccc4)c(-c4ccccc4)c3c2N)o1 ?
Rango-impB inh: inconclusive; Rango dissoc inh: inconclusive; EPAC2 antag: 167.8%; EPAC1 ag: 2.0%; EPAC1 antagonist: -10.9%; EPAC2 agonist: 100µM*

What do the screens show for `Oc1ccc(/C=N/n2c(-c3ccco3)csc2=Nc2cccnc2)c(O)c1`?
Rango-impB inh: -1.1%; Rango dissoc inh: 12.8%; EPAC2 antag: 5.5%; EPAC1 ag: -2.2%; EPAC1 antagonist: -5.6%; EPAC2 agonist: -9.0%
